For 21 compounds, growth inhibition results are on record in PubChem BioAssay (NCI).

Each structure is given as a SMILES string. About 79,000 compounds went through this panel and 15% of them were active in at least one assay; those are over-represented in the sample as a whole. A number with no mark means an inactive call. The source made the active and inactive calls. Rule as the data show it: active = growth inhibition above about 70%; inactive = the rest.

A short description of assay [1]: NCI Yeast Anticancer Drug Screen. Data for the rad50 strain (AID 155).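 Also: 0% = growth of vehicle-only cultures of the same strain.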 As to conditions: S. cerevisiae rad50 strain growth inhibition; at 50.0 µM; hits give high values. A digest of the protocol: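 Vehicle-treated cultures provide the reference for the growth inhibition reported for compound-exposed, repair-deficient yeast.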
Assay [2] in a line: NCI Yeast Anticancer Drug Screen. Data for the mec2-1 strain (AID 157). As to conditions: S. cerevisiae mec2-1 strain, at 50.0 µM, hits give high values. A digest of the protocol:
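Compounds were applied to mec2-1 yeast cells. Their growth was then compared with that of vehicle-treated cultures to give growth inhibition.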

A short description of assay [3]: NCI Yeast Anticancer Drug Screen. Data for the sgs1 mgt1 strain (AID 161).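 Also: 0% = growth of cultures given vehicle only.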 As to conditions: S. cerevisiae sgs1 mgt1 strain, at 50.0 µM, hits give high values. A digest of the protocol: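 Percent growth inhibition was derived by comparing compound-exposed mutant yeast with vehicle-exposed cultures. The strain carries alterations in DNA damage repair.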
Assay [4] in a line: NCI Yeast Anticancer Drug Screen. Data for the cln2 rad14 strain (AID 165).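 Also: 0% = growth equal to vehicle treated cultures.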 As to conditions: S. cerevisiae cln2 rad14 strain, at 50.0 µM, hits give high values. A digest of the protocol:
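Strain: cln2 rad14 yeast, altered in cell cycle control and DNA damage repair. Read-out: growth inhibition vs vehicle.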

The nature of assay [5]: NCI Yeast Anticancer Drug Screen. Data for the bub3 strain (AID 167). As to conditions: S. cerevisiae bub3 mutant strain, at 50.0 µM, hits give high values. A digest of the protocol: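 Mutant yeast screening strain plus compound; vehicle-treated cultures serve as the 0% inhibition reference.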
Assay [6] can be described thus: NCI Yeast Anticancer Drug Screen. Data for the mlh1 rad18 strain (AID 175). As to conditions: S. cerevisiae mlh1 rad18 strain growth inhibition; at 50.0 µM; hits give high values. The gist of the method: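 A repair-deficient yeast strain is exposed to test compound, and growth is scored relative to vehicle-treated controls.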

Consider `S=C(NCCCN1Cc2ccccc2C1)Nc1ccccc1`, for which the growth inhibition in assay [1] is 15.4%; in assay [2], -4.1%; in assay [3], 3.15%; in assay [4], -16.1%; in assay [5] it was 4.85%; in assay [6], -10.6%.

As for `CCCCSCC(N)C(=O)OC` (stereo unspecified), the growth inhibition was 19.1% in assay [1]; -11.2% in assay [2]; 4% in assay [3]; -65.5% in assay [4]; 3.75% in assay [5]; 2.8% in assay [6].

As to `C=Cc1c(C)c2cc3[nH]c(cc4nc(cc5nc(cc1[nH]2)C(C)=C5CCC(=O)OC)C(CCC(=O)OC)=C4C)c(C)c3C=C`, the growth inhibition is 8.1% in assay [1]; 6.45% in assay [2]; 10.3% in assay [3]; 13.1% in assay [4]; -1.05% in assay [5]; -5.85% in assay [6].

On to `CC1C2CC(CC2(C)O)C1(C)C` (stereo unspecified), for which the growth inhibition in assay [1] was 8.45%; in assay [2], -3.1%; in assay [3], 3.35%; in assay [4] it was 9.05%; in assay [5] it was -3.3%; in assay [6], -7.35%.

For `OC(C(c1ccccc1)N1CCCCC1)C(O)(c1ccccc1)c1ccccc1` (stereo unspecified), the growth inhibition in assay [1] was 12.2%; in assay [2] it was -3.15%; in assay [3], 22.6%; in assay [4], 24.9%; in assay [5] it was 6.2%; in assay [6], -0.5%.

`COc1cc(CNc2cnc3cc(N)ccc3n2)cc(OC)c1OC`: the growth inhibition in assay [1] was -32.5%; in assay [2], -26.8%; in assay [3], -66.3%; in assay [4], -18%; in assay [5], -21.7%; in assay [6] it was -30.6%.

As for `Fc1cc(Cl)c(F)cc1Cl`, the growth inhibition in assay [1] is -18%; in assay [2] it was -17.8%; in assay [3], -18.2%; in assay [4], -27.3%; in assay [5], -12.4%; in assay [6], -27.4%.

Consider `Nc1nc(N)c2cc(N3CCCC3c3ccc(Cl)cc3)ccc2n1` (stereo unspecified), for which the growth inhibition in assay [1] is 90.8% (active); in assay [2], 92.5% (active); in assay [3], 91.5% (active); in assay [4], 90.5% (active); in assay [5] it was 91.6% (active); in assay [6], 91% (active).

Consider `C/C(=N\NC(N)=S)c1ccc(/C(C)=N/NC(N)=S)cc1`, for which the growth inhibition in assay [1] is -44.6%; in assay [2], -0.25%; in assay [3], 0.8%; in assay [4], -13.2%; in assay [5], -1.2%; in assay [6], -19.6%.

Consider `O=C1c2ccccc2-c2c1c1ccccc1c(=O)n2Cc1ccco1`, for which the growth inhibition is 16.1% in assay [1]; -29.2% in assay [2]; -2.8% in assay [3]; 8.85% in assay [4]; -11.2% in assay [5]; -18.9% in assay [6].

In the case of `CCn1c(=O)c(C(=O)O)c(Cl)c2cc3c(cc21)OCO3`, the growth inhibition in assay [1] was 10.3%; in assay [2], 9%; in assay [3], 17.5%; in assay [4], 18.9%; in assay [5] it was 6.15%; in assay [6], 38.2%.

Regarding `O=C(CN1C(=O)c2ccccc2C1=O)OCC(=O)c1ccccc1`, the growth inhibition is 18.9% in assay [1]; 12.4% in assay [2]; 1.5% in assay [3]; 0.4% in assay [4]; 12.9% in assay [5]; 4.4% in assay [6].

With `C=CCCC(C)(C(=O)OCC)C(=O)OCC`, the growth inhibition was 7.45% in assay [1]; -15.8% in assay [2]; -23.9% in assay [3]; -30.3% in assay [4]; 1.45% in assay [5]; -11% in assay [6].

With `Clc1ccccc1SSc1ccccc1Cl`, the growth inhibition in assay [1] was 21.4%; in assay [2] it was 23.9%; in assay [3], 22.2%; in assay [4] it was -9.2%; in assay [5], 28.1%; in assay [6], 29.9%.

With `c1ccc(CNc2ncnc3n[nH]nc23)cc1`, the growth inhibition in assay [1] was -14%; in assay [2], -11.8%; in assay [3], 1.2%; in assay [4], 0.3%; in assay [5] it was 20.1%; in assay [6], -8.3%.

For `CCc1c(N)nc(=O)[nH]c1C(=O)O`, the growth inhibition in assay [1] was -4.9%; in assay [2], -0.2%; in assay [3], 10.1%; in assay [4], -26.3%; in assay [5], -26%; in assay [6] it was -16.6%.

As for `COc1ccc(CCCNC(=O)Cc2ccccc2CO)cc1OC`, the growth inhibition was 21.6% in assay [1]; -46.6% in assay [2]; -3.4% in assay [3]; -0.8% in assay [4]; -10.2% in assay [5]; -48.2% in assay [6].

As for `COc1ccc2c(c1)/C(=C/c1cc(OC)c(OC)c(OC)c1)C(=O)N2`, the growth inhibition in assay [1] was 4.3%; in assay [2], -27.2%; in assay [3] it was -8.7%; in assay [4], -1.4%; in assay [5], 1.2%; in assay [6] it was 2.85%.

Regarding `CC(C)c1cccc(C(C)C)c1NC(=O)/C(Cc1nc2ccc(Cl)cc2[nH]c1=O)=N\NC(=O)C[N+](C)(C)C`, the growth inhibition in assay [1] is 17.7%; in assay [2] it was 16.2%; in assay [3], -12.3%; in assay [4], 25.7%; in assay [5] it was 26.9%; in assay [6], 22.7%.

For the compound `COc1cccc(NC(=O)CC(=O)Nc2cccc(OC)c2)c1`, the growth inhibition is -5.05% in assay [1]; 3.6% in assay [2]; -8.4% in assay [3]; -32.1% in assay [4]; 10.1% in assay [5]; -18.7% in assay [6].

For `CCCCNc1cccc2ccccc12`, the growth inhibition was 50.2% in assay [1]; 23.1% in assay [2]; -10.2% in assay [3]; -43.5% in assay [4]; 2.55% in assay [5]; 27.6% in assay [6].
